{
  "source": "paper PMC7862700",
  "about": "“An all-to-all approach to the identification of sequence-specific readers for epigenetic DNA modifications on cytosine”",
  "test_in_all_cases": "DAPPL (digital affinity profiling via proximity ligation, sequencing); 10 mM Tris-HCl pH 7.5, 50 mM NaCl, 1 mM DTT, 4% glycerol, room temperature, 30 min; GST-TFs on glutathione beads, 16-mer random dsDNA library, 0.1% formaldehyde crosslink after washing; high values mean tight binding",
  "details_in_all_cases": "protein: recombinant; tags: N-terminal GST; dsDNA, one strand shown",
  "key": {"GABPA": {"biological_target": "T1, GABPA (Homo sapiens, UniProt Q06546 1-454)", "T1 sequence": "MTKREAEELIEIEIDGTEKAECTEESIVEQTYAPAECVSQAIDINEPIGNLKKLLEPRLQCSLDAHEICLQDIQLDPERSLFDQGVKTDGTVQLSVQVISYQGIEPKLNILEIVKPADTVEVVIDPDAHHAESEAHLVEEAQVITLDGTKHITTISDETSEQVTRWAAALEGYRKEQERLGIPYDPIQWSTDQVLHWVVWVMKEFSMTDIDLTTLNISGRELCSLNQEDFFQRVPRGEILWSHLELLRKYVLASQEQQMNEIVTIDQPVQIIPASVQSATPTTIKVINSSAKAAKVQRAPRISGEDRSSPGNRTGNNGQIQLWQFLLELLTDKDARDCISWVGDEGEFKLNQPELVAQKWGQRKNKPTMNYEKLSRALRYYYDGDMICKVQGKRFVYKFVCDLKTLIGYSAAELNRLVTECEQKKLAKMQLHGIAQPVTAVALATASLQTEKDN", "outline": "(§1)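 A tag-only sample was pooled with DNA-barcoded human transcription factors that had been expressed in yeast as GST fusions and captured on glutathione beads. The pools were incubated for 30 min at room temperature with 200 nmole of a random double-stranded 16-mer DNA library in Tris/NaCl/DTT/glycerol buffer, then washed, crosslinked with 0.1% formaldehyde, proximity-ligated (BsaI/T4 ligase, 1 h, 37 °C), PCR-amplified and sequenced on an Illumina NextSeq500. Binding signal is each hexamer's read frequency for a factor divided by its frequency for the tag-only sample.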"}, "SPIC": {"biological_target": "T2, SPIC (Homo sapiens, UniProt Q8N5J4 1-248)", "T2 sequence": "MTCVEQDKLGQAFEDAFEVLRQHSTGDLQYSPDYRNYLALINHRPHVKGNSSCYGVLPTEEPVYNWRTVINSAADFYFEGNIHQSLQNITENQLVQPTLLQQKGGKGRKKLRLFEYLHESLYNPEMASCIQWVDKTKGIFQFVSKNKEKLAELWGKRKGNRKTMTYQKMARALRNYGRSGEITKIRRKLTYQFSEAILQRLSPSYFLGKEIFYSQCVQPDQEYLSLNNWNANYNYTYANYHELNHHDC", "outline": "as §1"}, "ELK4": {"biological_target": "T3, ELK4 (Homo sapiens, UniProt P28324-2 1-405)", "T3 sequence": "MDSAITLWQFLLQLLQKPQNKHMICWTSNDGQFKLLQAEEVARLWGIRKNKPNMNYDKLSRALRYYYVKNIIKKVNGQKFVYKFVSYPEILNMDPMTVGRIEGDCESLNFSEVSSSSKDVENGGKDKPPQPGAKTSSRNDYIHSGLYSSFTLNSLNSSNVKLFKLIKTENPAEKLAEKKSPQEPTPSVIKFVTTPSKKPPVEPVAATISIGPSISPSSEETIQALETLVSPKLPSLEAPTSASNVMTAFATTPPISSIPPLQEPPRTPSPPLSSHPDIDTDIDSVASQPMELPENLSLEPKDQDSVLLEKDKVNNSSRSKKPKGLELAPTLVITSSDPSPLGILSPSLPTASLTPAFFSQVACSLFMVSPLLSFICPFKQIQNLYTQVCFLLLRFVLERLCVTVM", "outline": "as §1"}, "ELF1": {"biological_target": "ELF1 (Homo sapiens, UniProt P32519 1-619)", "sequence (P32519 whole entry)": "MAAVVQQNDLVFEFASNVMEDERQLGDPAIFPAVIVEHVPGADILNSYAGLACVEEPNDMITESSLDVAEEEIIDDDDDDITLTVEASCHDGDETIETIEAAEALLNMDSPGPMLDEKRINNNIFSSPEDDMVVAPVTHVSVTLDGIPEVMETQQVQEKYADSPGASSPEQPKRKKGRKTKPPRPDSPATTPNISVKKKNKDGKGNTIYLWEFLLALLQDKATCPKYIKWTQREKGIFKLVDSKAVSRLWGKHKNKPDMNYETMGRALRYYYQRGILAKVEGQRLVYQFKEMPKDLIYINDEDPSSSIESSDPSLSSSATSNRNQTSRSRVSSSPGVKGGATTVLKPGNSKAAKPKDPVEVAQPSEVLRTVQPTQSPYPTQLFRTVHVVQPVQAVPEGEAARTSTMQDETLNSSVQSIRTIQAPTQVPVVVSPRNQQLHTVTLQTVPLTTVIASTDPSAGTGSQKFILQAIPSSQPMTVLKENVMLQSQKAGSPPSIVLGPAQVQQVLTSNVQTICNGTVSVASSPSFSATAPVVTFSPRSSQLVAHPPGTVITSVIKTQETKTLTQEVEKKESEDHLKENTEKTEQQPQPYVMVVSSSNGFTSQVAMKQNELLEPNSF", "outline": "as §1"}, "SPIB": {"biological_target": "SPIB (Homo sapiens, UniProt Q01892 1-262)", "sequence (Q01892 whole entry)": "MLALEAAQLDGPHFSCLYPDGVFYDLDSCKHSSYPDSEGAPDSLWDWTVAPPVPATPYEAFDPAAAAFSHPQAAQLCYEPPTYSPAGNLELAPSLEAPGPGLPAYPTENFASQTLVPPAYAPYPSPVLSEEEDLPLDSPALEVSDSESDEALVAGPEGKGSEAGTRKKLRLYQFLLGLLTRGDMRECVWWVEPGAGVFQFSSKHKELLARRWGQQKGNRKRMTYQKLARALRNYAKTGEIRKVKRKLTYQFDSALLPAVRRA", "outline": "as §1"}, "ELK3": {"biological_target": "T4, ELK3 (Homo sapiens, UniProt P41970 1-407)", "T4 sequence": "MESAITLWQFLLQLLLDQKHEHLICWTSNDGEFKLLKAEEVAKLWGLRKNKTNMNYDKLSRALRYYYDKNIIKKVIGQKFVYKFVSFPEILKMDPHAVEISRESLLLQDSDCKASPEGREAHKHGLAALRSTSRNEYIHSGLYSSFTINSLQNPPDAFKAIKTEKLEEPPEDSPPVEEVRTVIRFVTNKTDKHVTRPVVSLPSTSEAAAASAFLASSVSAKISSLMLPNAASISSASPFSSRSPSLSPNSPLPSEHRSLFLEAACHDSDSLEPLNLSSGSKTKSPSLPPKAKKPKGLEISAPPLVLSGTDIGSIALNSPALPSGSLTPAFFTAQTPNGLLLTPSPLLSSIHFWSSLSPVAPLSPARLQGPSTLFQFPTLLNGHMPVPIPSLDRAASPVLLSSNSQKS", "outline": "as §1"}, "ETV1": {"biological_target": "ETV1 (Homo sapiens, UniProt P50549 1-477)", "sequence (P50549 whole entry)": "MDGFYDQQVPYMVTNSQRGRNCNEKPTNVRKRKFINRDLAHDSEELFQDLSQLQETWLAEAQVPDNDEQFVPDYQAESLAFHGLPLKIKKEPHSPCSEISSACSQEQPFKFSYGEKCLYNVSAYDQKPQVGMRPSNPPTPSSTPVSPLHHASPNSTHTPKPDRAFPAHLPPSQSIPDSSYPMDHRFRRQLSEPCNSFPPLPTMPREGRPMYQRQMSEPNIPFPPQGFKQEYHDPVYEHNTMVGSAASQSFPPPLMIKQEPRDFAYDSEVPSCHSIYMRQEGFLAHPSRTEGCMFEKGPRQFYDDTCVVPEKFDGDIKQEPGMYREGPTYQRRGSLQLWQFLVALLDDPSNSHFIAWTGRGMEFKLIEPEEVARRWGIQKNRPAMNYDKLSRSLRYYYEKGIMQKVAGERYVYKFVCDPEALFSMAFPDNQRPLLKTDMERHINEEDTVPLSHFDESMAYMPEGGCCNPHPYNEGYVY", "outline": "as §1"}, "ERF": {"biological_target": "T5, ERF (Homo sapiens, UniProt P50548 1-548)", "T5 sequence": "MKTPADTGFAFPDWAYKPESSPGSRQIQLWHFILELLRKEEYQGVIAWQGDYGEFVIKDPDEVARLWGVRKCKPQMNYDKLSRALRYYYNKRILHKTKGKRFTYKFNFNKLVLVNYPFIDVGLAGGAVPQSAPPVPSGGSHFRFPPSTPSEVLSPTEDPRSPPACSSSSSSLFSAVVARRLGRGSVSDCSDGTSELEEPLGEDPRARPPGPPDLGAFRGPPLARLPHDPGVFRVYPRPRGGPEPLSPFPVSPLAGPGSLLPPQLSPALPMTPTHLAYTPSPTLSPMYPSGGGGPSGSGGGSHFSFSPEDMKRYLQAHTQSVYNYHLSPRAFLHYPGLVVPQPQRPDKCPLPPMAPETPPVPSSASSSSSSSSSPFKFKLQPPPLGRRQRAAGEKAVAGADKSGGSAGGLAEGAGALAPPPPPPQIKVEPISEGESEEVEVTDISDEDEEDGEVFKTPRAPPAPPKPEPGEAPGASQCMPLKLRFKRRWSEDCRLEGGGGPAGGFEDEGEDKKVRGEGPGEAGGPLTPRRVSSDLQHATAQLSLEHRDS", "outline": "as §1"}, "ETV3L": {"biological_target": "T6, ETV3L (Homo sapiens, UniProt Q6ZN32 1-361)", "T6 sequence": "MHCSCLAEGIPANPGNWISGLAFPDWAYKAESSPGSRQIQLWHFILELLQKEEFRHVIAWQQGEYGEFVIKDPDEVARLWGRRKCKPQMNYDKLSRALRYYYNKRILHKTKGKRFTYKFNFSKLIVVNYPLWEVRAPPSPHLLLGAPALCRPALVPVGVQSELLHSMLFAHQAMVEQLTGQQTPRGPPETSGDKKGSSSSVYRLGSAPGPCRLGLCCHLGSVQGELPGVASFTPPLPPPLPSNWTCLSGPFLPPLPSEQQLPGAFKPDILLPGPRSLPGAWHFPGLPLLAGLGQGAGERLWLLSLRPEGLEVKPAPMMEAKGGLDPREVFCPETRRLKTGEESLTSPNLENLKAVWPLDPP", "outline": "as §1"}, "SPDEF": {"biological_target": "T7, SPDEF (Homo sapiens, UniProt O95238 1-335)", "T7 sequence": "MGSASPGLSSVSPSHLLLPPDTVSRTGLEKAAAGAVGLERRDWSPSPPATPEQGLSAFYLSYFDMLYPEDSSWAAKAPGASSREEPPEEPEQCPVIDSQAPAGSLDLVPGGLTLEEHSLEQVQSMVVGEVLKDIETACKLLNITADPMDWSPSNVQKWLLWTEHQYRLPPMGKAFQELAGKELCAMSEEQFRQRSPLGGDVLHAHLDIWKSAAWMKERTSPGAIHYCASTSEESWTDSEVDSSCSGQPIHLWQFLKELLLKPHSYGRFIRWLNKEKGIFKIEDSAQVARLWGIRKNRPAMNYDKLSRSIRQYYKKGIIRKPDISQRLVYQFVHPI", "outline": "as §1"}, "ETV7": {"biological_target": "T8, ETV7 (Homo sapiens, UniProt Q9Y603 1-341)", "T8 sequence": "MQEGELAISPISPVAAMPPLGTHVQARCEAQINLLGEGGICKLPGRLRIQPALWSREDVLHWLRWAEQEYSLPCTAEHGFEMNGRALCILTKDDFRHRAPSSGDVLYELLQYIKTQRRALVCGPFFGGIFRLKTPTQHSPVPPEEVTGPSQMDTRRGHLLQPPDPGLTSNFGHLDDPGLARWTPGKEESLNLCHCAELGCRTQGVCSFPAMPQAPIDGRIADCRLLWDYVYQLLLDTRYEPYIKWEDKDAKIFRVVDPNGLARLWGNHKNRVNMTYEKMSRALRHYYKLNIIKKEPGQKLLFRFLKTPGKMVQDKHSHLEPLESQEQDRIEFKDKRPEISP", "outline": "as §1"}, "SPI1": {"biological_target": "SPI1 (Homo sapiens, UniProt P17947 1-270)", "outline": "as §1"}, "ELF3": {"biological_target": "T9, ELF3 (Homo sapiens, UniProt P78545 1-371)", "T9 sequence": "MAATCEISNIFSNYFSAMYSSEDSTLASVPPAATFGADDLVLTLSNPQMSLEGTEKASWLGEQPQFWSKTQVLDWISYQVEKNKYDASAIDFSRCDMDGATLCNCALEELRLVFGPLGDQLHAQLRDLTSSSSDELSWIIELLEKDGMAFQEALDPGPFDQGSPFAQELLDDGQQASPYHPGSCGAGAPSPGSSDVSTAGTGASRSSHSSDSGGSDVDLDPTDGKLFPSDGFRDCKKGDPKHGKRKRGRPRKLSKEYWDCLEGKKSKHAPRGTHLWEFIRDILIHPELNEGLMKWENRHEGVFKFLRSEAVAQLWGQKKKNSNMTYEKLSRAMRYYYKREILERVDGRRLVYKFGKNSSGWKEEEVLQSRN", "outline": "as §1"}},
  "data": [
    {"sequence": "TGGCGC", "values": [
      {"measurement": "binding signal", "setting": "GABPA", "result": "1.02 fold enrichment (6-mer frequency, TF over GST control)"},
      {"measurement": "binding signal", "setting": "SPIC", "result": "1.1 fold enrichment (6-mer frequency, TF over GST control)"},
      {"measurement": "binding signal", "setting": "ELK4", "result": "1.06 fold enrichment (6-mer frequency, TF over GST control)"}
    ]},
    {"sequence": "CCACGT", "values": [
      {"measurement": "binding signal", "setting": "GABPA", "result": "1.09 fold enrichment (6-mer frequency, TF over GST control)"},
      {"measurement": "binding signal", "setting": "ELF1", "result": "1.04 fold enrichment (6-mer frequency, TF over GST control)"},
      {"measurement": "binding signal", "setting": "SPIB", "result": "1.03 fold enrichment (6-mer frequency, TF over GST control)"},
      {"measurement": "binding signal", "setting": "ELK3", "result": "1.05 fold enrichment (6-mer frequency, TF over GST control)"},
      {"measurement": "binding signal", "setting": "SPIC", "result": "1.09 fold enrichment (6-mer frequency, TF over GST control)"},
      {"measurement": "binding signal", "setting": "ELK4", "result": "1.01 fold enrichment (6-mer frequency, TF over GST control)"},
      {"measurement": "binding signal", "setting": "ETV1", "result": "1.01 fold enrichment (6-mer frequency, TF over GST control)"},
      {"measurement": "binding signal", "setting": "ERF", "result": "1.07 fold enrichment (6-mer frequency, TF over GST control)"},
      {"measurement": "binding signal", "setting": "ETV3L", "result": "1.04 fold enrichment (6-mer frequency, TF over GST control)"},
      {"measurement": "binding signal", "setting": "SPDEF", "result": "1.02 fold enrichment (6-mer frequency, TF over GST control)"},
      {"measurement": "binding signal", "setting": "ETV7", "result": "1.06 fold enrichment (6-mer frequency, TF over GST control)"}
    ]},
    {"sequence": "GTGGTT", "values": [
      {"measurement": "binding signal", "setting": "SPI1", "result": "1.02 fold enrichment (6-mer frequency, TF over GST control)"},
      {"measurement": "binding signal", "setting": "ELK3", "result": "1.01 fold enrichment (6-mer frequency, TF over GST control)"},
      {"measurement": "binding signal", "setting": "SPIC", "result": "1.01 fold enrichment (6-mer frequency, TF over GST control)"},
      {"measurement": "binding signal", "setting": "ELF3", "result": "1.1 fold enrichment (6-mer frequency, TF over GST control)"}
    ]}
  ]
}
